Data taken from PubChem BioAssay.

Test: A549 cell viability effects, profiling panel, calcein-AM fluorescence, 48 h, basal (AID 1162); note: test concentration not given here
Settings: higher = more signal
In the case of `O=C1NC(=O)C2C1C=CC(C(O)c1cc(C(F)(F)F)cc(C(F)(F)F)c1)N2Nc1ccccn1` (stereo unspecified), the z-score is reported as -1.02. `C=C(/C(=C/C[C@H](OC(C)=O)c1ccccc1OCCO)c1cnc2ccccc2c1)C(C)C` showed a z-score of 0.689. `COC(=O)[C@H](Cc1ccccc1)N1CC2=C[C@@H](C3CC3)n3c(=O)n(C)c(=O)n3[C@H]2[C@@H]1[C@@H](O)Cc1ccccc1` showed a z-score of 1.97. In the case of `CC(=O)n1cc(C(O)C2C=CC3C(=O)N(c4ccccc4)C(=O)C3N2Nc2ccc([N+](=O)[O-])cc2)c2ccccc21` (stereo unspecified), the z-score is reported as -0.456. Work on `CN1C=C(C(=O)OCCS(C)(=O)=O)C(C(=O)OCCS(C)(=O)=O)=CC(c2ccc(CO)cc2)=CC1C1CC1` (stereo unspecified) yielded a z-score of 1.39. `COC(=O)[C@]1(CCC(=O)OC(C)(C)C)N=C(c2ccc(OCCCO)cc2)O[C@@H]1c1ccccc1CN=[N+]=[N-]` gave a z-score of -2.13. In the case of `C=CCNC(=O)[C@@H]1[C@H]2C(=O)O[C@H](c3ccccc3)[C@H](c3ccccc3)N2[C@H](c2ccc(OCCO)cc2)[C@@]12C(=O)Nc1ccc(C#CCC(C(=O)OC)C(=O)OC)cc12`, the z-score is reported as -0.305. In the case of `COC(=O)C(CC#Cc1ccc2c(c1)[C@]1(C(=O)N2)[C@H](c2ccc(OCCO)cc2)N2[C@H](c3ccccc3)[C@H](c3ccccc3)OC(=O)[C@H]2[C@@H]1C(=O)N1CCc2cc(OC)c(OC)cc2C1)C(=O)OC`, the z-score is reported as 0.442. For `NC(=O)N1C(=O)C2C(C1=O)C1C=C(c3ccc(CO)cc3)C2C(c2cccs2)N1Cc1cccc(OC(F)(F)F)c1` (stereo unspecified), the z-score was 1.56. In the case of `C=CCC(OC(C)=O)[C@@H]1[C@@H](N(Cc2ccc(-c3ccccc3)cc2)C(=O)c2cccc3ccccc23)c2cc(OCCCO)ccc2N1C(=O)c1ccc(-c2ccccc2)cc1` (stereo partly specified), the z-score is reported as 0.143. With `COc1cc(NN2C(C(O)c3ccco3)C=CC3C(=O)N(c4ccccc4)C(=O)C32)cc(OC)c1OC` (stereo unspecified) the z-score was -0.5. Compound `CC(C)[Si]1(C(C)C)O[C@@H](c2ccccc2)c2cc(-c3ccc(-c4ccc(Cl)c(Cl)c4)o3)nc(-c3ccccc3)c21` has a z-score of 0.272. `CCOC(=O)C[C@H]1[C@H](OC(=O)c2ccc(C(=O)c3ccccc3)cc2)[C@@H](NC(=O)c2ccc3ccccc3n2)c2cc(OCCCO)ccc2N1C(=O)c1ccccc1` showed a z-score of -0.851. `CC(C)C(O)C1C=CC2C(=O)NC(=O)C2N1Nc1ccc(Cl)cc1Cl` (stereo unspecified) showed a z-score of -1.06. For `COc1ccc(C#Cc2ccc3c(c2)[C@]2(C(=O)N3)[C@H](C(=O)Nc3nc4ccccc4s3)[C@H]3C(=O)O[C@H](c4ccccc4)[C@H](c4ccccc4)N3[C@@H]2c2ccc(O)cc2)cc1`, the z-score was -0.151. For `COC(=O)[C@@]1(Cc2ccccc2)N=C(c2ccc(OCCCO)cc2)O[C@H]1c1ccccc1`, the z-score was -1.98. `[N-]=[N+]=Nc1ccccc1[C@H]1OC(c2ccc(OCCCO)cc2)=N[C@@]1(CCS(=O)(=O)c1ccccc1)C(N)=O` gave a z-score of 0.0833. For `O=C1C[C@@](C(=O)NC2CC2)(c2ccc([N+](=O)[O-])cc2)[C@@H](c2ccc(CO)cc2I)N1C1CCCCC1`, the z-score was 0.147. `COc1cc2c(cc1OC)CN(C(=O)[C@H]1[C@@H]3C(=O)O[C@@H](c4ccccc4)[C@@H](c4ccccc4)N3[C@@H](c3ccc(O)cc3)[C@]13C(=O)Nc1ccccc13)CC2` showed a z-score of -0.214. `O=C1O[C@H](c2ccccc2)[C@H](c2ccccc2)N2[C@H]1[C@@H](C(=O)N1CCCCCCC1)[C@]1(C(=O)Nc3ccc(C#CC4=CCCCC4)cc31)[C@H]2c1ccc(OCCO)cc1` gave a z-score of -0.733. Compound `COC(=O)[C@@]1(CCC(=O)OC(C)(C)C)N=C(c2ccc(OCCCO)cc2)O[C@H]1c1ccccc1N=[N+]=[N-]` has a z-score of -1.99. Compound `O=C1C2C=CC(C(O)c3cc(C(F)(F)F)cc(C(F)(F)F)c3)N(n3cnnc3)C2C(=O)N1Cc1ccccc1` (stereo unspecified) has a z-score of -0.416. Work on `CCCCCN1CC=CC23O[C@@H]4C=CCCOC(=O)C4[C@H]2C(=O)N(CCCCCO)[C@@H]3C1=O` (stereo partly specified) yielded a z-score of 0.0264. Work on `COc1ccc([Si](C)(C)[C@@H]2[C@@H](CCO)O[C@]3(C(=O)N(Cc4ccc(N(C=O)c5ccccc5)cc4)c4ccccc43)[C@H]2C)cc1` yielded a z-score of -0.844. With `C=CCOC(=O)[C@H]1[C@@H]2C(=O)O[C@@H](c3ccccc3)[C@@H](c3ccccc3)N2[C@@H](c2ccc(OCCOC(=O)[C@H]3C[C@H]4C(=O)N[C@@H](CCCCNC(C)=O)C(=O)N4[C@H]3c3cccc(OCCO)c3)cc2)[C@]12C(=O)Nc1ccccc12` the z-score was -0.112. For `[N-]=[N+]=NCc1ccccc1C[C@]1(C(N)=O)COC(c2ccc(OCCCO)cc2)=N1`, the z-score was 0.446.
